Laboratory results: PubChem BioAssay (Tox21)
Inconclusive results are not listed. Calls of active or inactive are those of the source. Unless noted, calls follow the shape of the dose curve; as a rule, active = well fitted curve in the direction sought with a large enough effect in the repeat runs; inconclusive = weak or mixed curves; inactive = no such curve, though single readings can be large; an effect the other way counts as inactive or inconclusive.

Key:
[1] = A CellTox Green Cytotoxicity Assay to monitor cytotoxicity in HepG2 cells - 8 hour (AID 1224890); also: nearly all actives have a fitted effect of over 45% in size
How it was run: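 Fluorescent DNA-binding dye, 600 HepG2 cells/well, 5 h preincubation then compound in DMSO; same plates read at 0–40 h, 37 C.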

[2] = qHTS assay to identify small molecule antagonists of the estrogen receptor alpha (ER-alpha) signaling pathway using the BG1 cell line in the presence of 0.1 nM 17-beta-estradiol - cell viability counter screen (AID 1259241); also: nearly all actives have a fitted effect of over 40% in size
How it was run: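 Measures cytotoxicity alongside the ER-alpha antagonist readout: VM7Luc4E2 cells, charcoal-stripped serum, 0.1 nM 17beta-estradiol final, 22 hr compound incubation at 37C, CellTiter-Fluor fluorescence.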

[3] = qHTS assay to identify small molecule antagonists of the androgen receptor (AR) signaling pathway using the MDA cell line in the presence of 0.5 nM R1881 - cell viability counter screen (AID 1259242); also: nearly all actives have a fitted effect of over 45% in size
How it was run: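 Human breast carcinoma MDA-kb2 cells, cultured without CO2, receive compounds alongside 0.5 nM (final) R1881 agonist. After 16 hr at 37C, viability is taken as live-cell protease signal.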

[4] = qHTS assay to identify small molecule phospholipidosis (PLD) inducers (AID 1259344; active = well fitted curve in the direction sought with a large enough effect; an effect the other way counts as inactive or inconclusive)
How it was run: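 Read-out is LipidTOX Red fluorescence (ex 595/em 615) imaged in HepG2 cells after 24 h compound exposure at 37 C, with Hoechst nuclear counterstain (ex 352/em 461) allowing per-cell normalisation.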

[5] = qHTS assay to identify small molecule HDAC inhibitors (AID 1259364);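 also: wild-type HCT-116 cells with endogenous class I/II HDAC activity; top concentration of the series differs between compounds; nearly all actives have a fitted effect of over 45% in size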
How it was run: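 After a 2 hr compound incubation (37C, 5% CO2), HCT-116 cells seeded at 1,500/well the day before received HDAC-Glo reagent; signal read as luminescence after 30 min at room temperature.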

[6] = qHTS assay to identify small molecule HDAC inhibitors - cell viability counter screen (AID 1259365); also: series mostly up to about 92 µM; nearly all actives have a fitted effect of over 50% in size
How it was run: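 Following a 2hr exposure of overnight-plated wild-type HCT-116 cells to DMSO-delivered compounds, CellTiter-Glo was added and luminescence recorded after 30min at room temperature.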

[7] = qHTS assay to identify small molecule agonists of the sonic hedgehog signaling (Shh) pathway - cell viability counter screen (AID 1259366); also: nearly all actives have a fitted effect of over 50% in size
How it was run: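 After a 4hr attachment at 37C, NIH/3T3 cells bearing an integrated Gli1-driven luciferase reporter were dosed with compounds. Treatment lasted 24hr, with the final hour including CellTiter-Fluor for a fluorescence viability measurement.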

[8] = qHTS assay to identify small molecule antagonists of the sonic hedgehog signaling (Shh) pathway - cell viability counter screen (AID 1259367); also: nearly all actives have a fitted effect of over 55% in size
How it was run: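 Fluorescence read-out (CellTiter-Fluor, 1 hr at 37C) taken after 23 hr compound treatment of 3T3 Gli1-Luc cells stimulated with conditioned medium. Cells were seeded at 2,000 per well and pre-incubated 4 hr.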

[9] = qHTS assay to identify small molecule agonists of the sonic hedgehog signaling (Shh) pathway (AID 1259368; calls by dose curve;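 also: NIH/3T3-derived 3T3Gli1-Luc cells carrying a stable Gli1-driven firefly luciferase reporter; series mostly up to about 92 µM; nearly all actives have a fitted effect of over 15% in size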)
How it was run: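 Stable NIH/3T3 Gli1-Luc reporter clone; 24 hr cpd exposure after a 4 hr settling period; luminescence endpoint.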

[10] = qHTS assay to identify small molecule antagonists of the sonic hedgehog signaling (Shh) pathway (AID 1259369; calls by dose curve; also: nearly all actives have a fitted effect of over 45% in size)
How it was run: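 Gli1 transcriptional reporter (firefly Luc) in NIH/3T3 background, conditioned-medium activated. 24hr exposure, luminescence endpoint.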

[11] = qHTS assay to identify small molecule agonists of the androgen receptor (AR) signaling pathway in the presence of an antagonist - cell viability counter screen (AID 1259379);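 also: MDA-kb2 human breast cancer cells carrying an MMTV luciferase reporter; series mostly up to about 92 µM; nearly all actives have a fitted effect of over 25% in size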
How it was run: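 Counter screen for cell viability run in parallel with the AR agonist-mode luciferase assay. MDA-kb2 cells were co-treated with nilutamide (3.0uM final) and compounds, then incubated 16 hr at 37C, and CellTiter-Fluor fluorescence was measured.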

[12] = qHTS assay to identify small molecule agonists of the estrogen receptor beta (ER-beta) signaling pathway - cell viability counter screen (AID 1259380); also: nearly all actives have a fitted effect of over 30% in size
How it was run: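 In this qHTS counter screen, HEK293T cells carrying an ER-beta/UAS beta-lactamase reporter, grown in 2% charcoal-stripped FBS, received compound for 16 hr; ATP-based CellTiter-Glo luminescence was then read after 30 min at room temperature.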

[13] = qHTS assay to identify small molecule antagonists of the estrogen receptor beta (ER-beta) signaling pathway - cell viability counter screen (AID 1259382); also: series mostly up to about 92 µM; nearly all actives have a fitted effect of over 55% in size
How it was run: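 HEK293T ER-beta-UAS-bla, 2% charcoal-stripped FBS; compounds + 1nM E2 16 hr 37C; CellTiter-Glo luminescence, 30 min RT.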

[14] = qHTS assay to identify small molecule agonists or antagonists of the thyroid stimulating hormone receptor (TSHR) signaling pathway - wild type cell line counter screen (AID 1259384; calls by dose curve)
How it was run: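 Wild-type Hek293 cells, 800/well, 18 h at 37C, then compound with Ro20-1724 for 30 min RT. cAMP by HTRF (cAMP-d2/anti-cAMP cryptate), 1 h RT, fluorescence read. 15 concentrations, triplicates.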

[15] = target: Estrogen receptor (Homo sapiens) (UniProt P03372); experiment: qHTS assay to identify small molecule agonists of the estrogen receptor alpha (ER-alpha) signaling pathway in the presence of an antagonist (AID 1259383; calls by dose curve; also: top concentration of the series differs between compounds; nearly all actives have a fitted effect of over 15% in size)
How it was run: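 ER-alpha agonism measured under antagonist challenge: 10.0nM ICI-182,780 (final) plus compound, 15 concentrations, 22hr, VM7Luc4E2 ERE-luciferase cells. Read by luminescence.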

[16] = target: Estrogen receptor beta (Homo sapiens) (UniProt Q92731); experiment: qHTS assay to identify small molecule agonists of the estrogen receptor beta (ER-beta) signaling pathway (AID 1259377; active = well fitted activation curve with a large enough effect in the signal ratio in the repeat runs, not every such curve was filed as active; the % refers to the signal ratio)
How it was run: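 In HEK293T cells bearing a UAS-beta-lactamase reporter under ER-beta control, DMSO-delivered compounds were incubated for 16 hr at 37C. Activity was detected as fluorescence 2 hours after LiveBLAzer B/G FRET substrate addition.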

[17] = target: Estrogen receptor beta (Homo sapiens) (UniProt Q92731); experiment: qHTS assay to identify small molecule antagonists of the estrogen receptor beta (ER-beta) signaling pathway (AID 1259378; active = well fitted inhibition curve with a large enough effect in the signal ratio in the repeat runs, not every such curve was filed as active; the % refers to the signal ratio)
How it was run: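 ER-beta-UAS-bla HEK293T cells in 2% charcoal-stripped FBS medium treated with compound plus 1nM final 17-beta-estradiol for 16 hr at 37C. Beta-lactamase reporter read by FRET substrate fluorescence after 2 hours at room temperature.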
% is scaled to controls: 0 for no effect and ±100 for the full control effect.

Chain of Estrogen receptor beta (Homo sapiens) (Q92731 whole entry, looked up): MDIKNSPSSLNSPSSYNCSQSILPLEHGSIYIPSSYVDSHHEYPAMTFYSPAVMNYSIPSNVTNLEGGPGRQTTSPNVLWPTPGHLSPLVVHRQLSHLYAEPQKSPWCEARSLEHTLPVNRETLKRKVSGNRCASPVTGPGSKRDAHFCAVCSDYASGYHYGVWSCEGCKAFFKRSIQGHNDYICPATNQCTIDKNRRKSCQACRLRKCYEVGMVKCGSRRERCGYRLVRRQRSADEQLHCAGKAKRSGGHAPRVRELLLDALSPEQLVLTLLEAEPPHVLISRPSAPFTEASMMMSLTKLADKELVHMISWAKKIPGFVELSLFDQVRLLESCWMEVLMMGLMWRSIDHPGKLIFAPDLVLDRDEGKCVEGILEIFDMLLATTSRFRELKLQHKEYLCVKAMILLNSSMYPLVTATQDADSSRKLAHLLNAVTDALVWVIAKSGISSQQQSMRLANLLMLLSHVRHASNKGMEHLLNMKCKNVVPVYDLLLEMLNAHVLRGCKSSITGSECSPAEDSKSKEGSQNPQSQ
Chain of Estrogen receptor (Homo sapiens) (P03372 whole entry, looked up): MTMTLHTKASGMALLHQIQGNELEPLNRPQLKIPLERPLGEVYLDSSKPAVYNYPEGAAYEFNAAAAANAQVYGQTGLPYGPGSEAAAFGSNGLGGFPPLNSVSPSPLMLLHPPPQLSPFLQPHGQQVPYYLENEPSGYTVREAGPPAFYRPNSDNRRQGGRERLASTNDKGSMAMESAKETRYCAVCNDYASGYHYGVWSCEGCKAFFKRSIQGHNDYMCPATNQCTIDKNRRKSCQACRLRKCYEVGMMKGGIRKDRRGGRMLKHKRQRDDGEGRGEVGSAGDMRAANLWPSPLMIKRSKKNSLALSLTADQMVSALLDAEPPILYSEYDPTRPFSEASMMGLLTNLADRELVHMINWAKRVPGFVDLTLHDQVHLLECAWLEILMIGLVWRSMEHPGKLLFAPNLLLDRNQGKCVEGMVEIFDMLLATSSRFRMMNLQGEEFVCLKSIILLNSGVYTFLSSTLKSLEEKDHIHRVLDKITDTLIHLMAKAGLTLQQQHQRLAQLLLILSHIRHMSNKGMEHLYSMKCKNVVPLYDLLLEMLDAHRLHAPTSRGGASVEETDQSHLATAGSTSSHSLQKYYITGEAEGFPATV

CN=C(NC#N)Nc1ccc(C2=NNC(=O)CC2C)cc1 (stereo unspecified)
inactive: outcome [1] | Potency [2] | outcome [3] | outcome [4] | Potency [5] | outcome [6] | Potency [7] | Potency [8] | outcome [9] | Potency [10] | Potency [11] | Potency [12] | outcome [13] | outcome [14]

O=C(O)Cc1cn(-c2ccccc2)nc1-c1ccc(Cl)cc1
inactive: outcome [1] | Potency [2] | outcome [3] | outcome [4] | Potency [5] | outcome [6] | Potency [7] | Potency [8] | outcome [9] | Potency [10] | Potency [11] | outcome [13] | outcome [15] | outcome [14]

CCCC/C=C\CCCCCCCCCC=O
inactive: outcome [1] | Potency [2] | outcome [3] | Potency [5] | outcome [6] | Potency [7] | Potency [8] | outcome [9] | Potency [10] | Potency [16] | outcome [17] | Potency [11] | Potency [12] | outcome [13] | outcome [14]

CCCCNc1ccc(C(=O)OCCN(C)C)cc1
inactive: outcome [1] | Potency [2] | outcome [3] | outcome [4] | Potency [5] | outcome [6] | Potency [7] | outcome [9] | Potency [10] | Potency [11] | Potency [12] | outcome [13] | outcome [14]

CCC(C)(CCC(C)C)C(=O)O (stereo unspecified)
inactive: outcome [1] | Potency [2] | outcome [3] | Potency [5] | outcome [6] | Potency [7] | Potency [8] | outcome [9] | Potency [10] | Potency [11] | Potency [12] | outcome [13]

CC(C)(C)c1n[nH]c(=S)n(N)c1=O
inactive: outcome [1] | Potency [2] | outcome [3] | Potency [5] | outcome [6] | Potency [7] | Potency [8] | outcome [9] | Potency [10] | Potency [12] | outcome [13] | outcome [15] | outcome [14]

CCCCCCCCC(=O)Cl
inactive: outcome [1] | Potency [2] | outcome [3] | Potency [5] | outcome [6] | Potency [7] | Potency [8] | outcome [9] | Potency [10] | Potency [11] | Potency [12] | outcome [15]

CCCCNC1CC(C)(C)NC(C)(C)C1
inactive: outcome [1] | Potency [2] | outcome [3] | Potency [5] | outcome [6] | Potency [7] | Potency [8] | outcome [9] | Potency [10] | Potency [16] | outcome [17] | Potency [12] | outcome [13] | outcome [15] | outcome [14]

CC(C)CCCCOC(=O)c1ccccc1C(=O)OCCCCC(C)C
inactive: outcome [1] | Potency [2] | outcome [3] | Potency [5] | outcome [6] | Potency [7] | Potency [8] | outcome [9] | Potency [10] | Potency [16] | outcome [17] | Potency [11] | Potency [12] | outcome [13]

CCCCN
inactive: outcome [1] | Potency [2] | outcome [3] | Potency [5] | outcome [6] | Potency [7] | Potency [8] | outcome [9] | Potency [10] | Potency [16] | outcome [17] | Potency [11] | Potency [12] | outcome [13] | outcome [15]

CC(=O)NCCCCCC(=O)O
inactive: outcome [1] | Potency [2] | outcome [3] | outcome [4] | Potency [5] | outcome [6] | Potency [7] | Potency [8] | outcome [9] | Potency [10] | Potency [16] | outcome [17] | Potency [12] | outcome [13] | outcome [15] | outcome [14]

COC(=O)C1CC(=O)C(C(=O)OC)CC1=O (stereo unspecified)
inactive: cytotoxicity increase [1] -5.53% [at 6.97 µM] | activity change, negative = cytotoxicity [2] 7.13% [at 8.39 µM] | viability change, negative = cytotoxic [3] 1.05% [at 8.39 µM] | activity change, negative = inhibition [5] -0.18% [at 8.39 µM] | activity change, negative = cytotoxicity [6] 0.106% [at 8.39 µM] | viability change, negative = cytotoxic [7] 11.2% [at 8.39 µM] | viability change, negative = cytotoxic [8] 1.71% [at 8.39 µM] | activity change [9] -2.11% [at 8.39 µM] | activity change, negative = inhibition [10] 0.93% [at 8.39 µM] | activity change, negative = cytotoxicity [11] 2.46% [at 8.39 µM] | activity change, negative = cytotoxicity [12] -5.74% [at 8.39 µM] | activity change, negative = cytotoxicity [13] 5.88% [at 8.39 µM] | cAMP activity change [14] 2.64% [at 8.39 µM]

Cc1cc(NC(=O)C2=C(O)c3ccccc3S(=O)(=O)N2C)no1
inactive: outcome [1] | Potency [2] | outcome [3] | outcome [4] | Potency [5] | outcome [6] | Potency [7] | Potency [8] | outcome [9] | Potency [10] | Potency [11] | Potency [12] | outcome [13] | outcome [14]

CCCCCCCCCCCCCC
inactive: outcome [1] | Potency [2] | outcome [3] | Potency [5] | outcome [6] | Potency [7] | Potency [8] | outcome [9] | Potency [10] | Potency [16] | outcome [17] | Potency [11] | outcome [14]

Cc1ccccc1OCC(O)CO (stereo unspecified)
inactive: outcome [1] | Potency [2] | outcome [3] | outcome [4] | Potency [5] | outcome [6] | outcome [9] | Potency [10] | Potency [16] | outcome [17] | Potency [11] | outcome [13] | outcome [14]

CCCCCCCCC1CCC(=O)O1 (stereo unspecified)
inactive: outcome [1] | Potency [2] | outcome [3] | Potency [5] | outcome [6] | Potency [7] | Potency [8] | outcome [9] | Potency [10] | Potency [16] | outcome [17] | Potency [11] | Potency [12] | outcome [13] | outcome [15] | outcome [14]

COC(=O)CCc1ccc(OCC(O)CNC(C)C)cc1 (stereo unspecified)
inactive: outcome [1] | Potency [2] | outcome [3] | outcome [4] | Potency [5] | outcome [6] | Potency [7] | outcome [9] | Potency [10] | Potency [16] | outcome [17] | Potency [11] | outcome [13] | outcome [14]
